Results: PubChem BioAssay AID1159580 (chemical genetic matrix, 2015)
Where “and” joins values, the source holds several entries; their conditions need not be identical. Equal values may be shown once. Hit rate of the full screen: of about 5,500 compounds, about 2,000 (36%) were called active. Not shown: some 18% with an inconclusive outcome. Cut-off read from the data, not from the text of the source: active = normalized growth mostly below about 0.91 (no sharp cut-off); inconclusive = no clear call, values can overlap the other calls; inactive = mostly above about 0.92. This is one part of the list.

Assay: chemical genetic growth profiling, strain panel (AID 1159580);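 note: tested at 20 µM; growth read once vehicle control cultures reached saturation at 30 °C; 1 = growth at the plate median or of vehicle wells; lower values mean less growth of the strain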
Conditions: S. cerevisiae deletion strains, growth OD
[1] = locus YPL241C, strain CIN2, stronger effect = lower value

Measured: normalized growth

CC(=O)OCC(=O)[C@H]1CCC2C3CCC4=CC(=O)CC[C@]4(C)C3CC[C@@]21C (stereo partly drawn)
active: locus YAL013W, strain DEP1, stronger effect = lower value 0.886 | locus YDL074C, strain BRE1, stronger effect = lower value 0.777 | locus YDL134C, strain PPH21, stronger effect = lower value 0.826 | locus YDR162C, strain NBP2, stronger effect = lower value 0.78 | locus YDR392W, strain spt3, stronger effect = lower value 0.56 | locus YDR502C, strain sam2, stronger effect = lower value 0.899 | locus YER155C, strain BEM2 (second series), stronger effect = lower value 0.835 | locus YER155C, strain BEM2, stronger effect = lower value 0.92 | locus YER167W, strain BCK2, stronger effect = lower value 0.829 | locus YGR135W, strain pre9, stronger effect = lower value 0.84 | locus YGR252W, strain gcn5, stronger effect = lower value 0.72 | locus YIL066C, strain RNR3, stronger effect = lower value 0.809 | locus YIR030C, strain dcg1, stronger effect = lower value 0.927 | locus YJR043C, strain POL32, stronger effect = lower value 0.797 | locus YKR001C, strain vps1, stronger effect = lower value 0.777 | locus YLR330W, strain CHS5, stronger effect = lower value 0.864 | locus YLR342W, strain FKS1 (second series), stronger effect = lower value 0.726 | locus YLR418C, strain cdc73, stronger effect = lower value 0.691 | locus YML032C, strain rad52, stronger effect = lower value 0.896 | locus YNL298W, strain CLA4, stronger effect = lower value 0.893 | locus YNL307C, strain MCK1, stronger effect = lower value 0.596 | locus YOL147C, strain pex11, stronger effect = lower value 0.93 | locus YOR144C, strain elg1, stronger effect = lower value 0.929 | locus YOR184W, strain ser1, stronger effect = lower value 0.759 | locus YOR270C, strain vph1, stronger effect = lower value 0.734 | locus YPR167C, strain met16, stronger effect = lower value 0.921
0.752 (active) and 0.988 (inactive): locus YJL095W, strain BCK1, stronger effect = lower value
inactive: locus YAL021C, strain ccr4, stronger effect = lower value 0.94 | locus YAL026C, strain drs2, stronger effect = lower value 0.978 | locus YAL030W, strain snc1, stronger effect = lower value 0.979 | locus YBL061C, strain skt5, stronger effect = lower value 0.967 | locus YBR009C, strain hhf1, stronger effect = lower value 0.986 | locus YBR021W, strain FUR4, stronger effect = lower value 0.898 | locus YBR023C, strain chs3, stronger effect = lower value 0.94 | locus YBR171W, strain sec66, stronger effect = lower value 0.927 | locus YBR229C, strain ROT2, stronger effect = lower value 0.969 | locus YBR231C, strain swc5, stronger effect = lower value 1 | locus YBR279W, strain paf1, stronger effect = lower value 0.976 | locus YCL011C, strain gbp2, stronger effect = lower value 0.969 | locus YCL016C, strain dcc1, stronger effect = lower value 0.961 | locus YCL029C, strain bik1, stronger effect = lower value 0.957 | locus YCL061C, strain MRC1, stronger effect = lower value 0.984 | locus YCL069W, strain vba3, stronger effect = lower value 0.98 | locus YCR088W, strain abp1, stronger effect = lower value 0.972 | locus YDL005C, strain med2, stronger effect = lower value 0.964 | locus YDL035C, strain GPR1, stronger effect = lower value 0.86 | locus YDL040C, strain nat1, stronger effect = lower value 0.973 | locus YDL101C, strain DUN1, stronger effect = lower value 0.961 | locus YDL185W, strain tfp1, stronger effect = lower value 0.949 | locus YDL192W, strain arf1, stronger effect = lower value 0.935 | locus YDR001C, strain nth1, stronger effect = lower value 0.972 | locus YDR069C, strain doa4, stronger effect = lower value 0.967 | locus YDR101C, strain arx1, stronger effect = lower value 0.954 | locus YDR137W, strain rgp1, stronger effect = lower value 1.11 | locus YDR159W, strain sac3, stronger effect = lower value 0.885 | locus YDR195W, strain ref2 1.07 | locus YDR297W, strain sur2, stronger effect = lower value 0.975 | locus YDR318W, strain mcm21, stronger effect = lower value 0.929 | locus YDR334W, strain swr1, stronger effect = lower value 0.971 | locus YDR335W, strain msn5, stronger effect = lower value 0.988 | locus YDR388W, stronger effect = lower value 0.94 | locus YEL003W, strain gim4, stronger effect = lower value 0.994 | locus YEL037C, strain rad23, stronger effect = lower value 0.977 | locus YEL061C, strain CIN8 (second series), stronger effect = lower value 0.977 | locus YEL061C, strain CIN8, stronger effect = lower value 0.944 | locus YER015W, strain faa2, stronger effect = lower value 0.969 | locus YER016W, strain bim1, stronger effect = lower value 0.962 | locus YER110C, stronger effect = lower value 0.943 | locus YER111C, strain swi4, stronger effect = lower value 0.971 | locus YFR010W, strain ubp6, stronger effect = lower value 0.994 | locus YGL078C, strain dbp3, stronger effect = lower value 0.961 | locus YGL086W, strain mad1, stronger effect = lower value 0.934 | locus YGL167C, strain pmr1, stronger effect = lower value 0.951 | locus YGL173C, strain kem1, stronger effect = lower value 0.948 | locus YGL227W, strain vid30, stronger effect = lower value 0.992 | locus YGL240W, strain doc1, stronger effect = lower value 0.95 | locus YGL248W, strain PDE1, stronger effect = lower value 0.927 | locus YGL253W, strain hxk2, stronger effect = lower value 0.919 | locus YHR013C, strain ard1, stronger effect = lower value 0.997 | locus YHR027C, strain rpn1, stronger effect = lower value 0.996 | locus YHR030C, strain SLT2, stronger effect = lower value 0.944 and 1.02 | locus YHR079C, strain IRE1 (second series), stronger effect = lower value 0.956 | locus YHR079C, strain IRE1, stronger effect = lower value 1.02 | locus YHR094C, strain hxt1, stronger effect = lower value 0.956 | locus YHR129C, strain ARP1, stronger effect = lower value 0.944 | locus YHR142W, strain chs7, stronger effect = lower value 0.944 | locus YHR200W, strain rpn10, stronger effect = lower value 0.924 | locus YIL073C, strain SPO22, stronger effect = lower value 0.828 | locus YIL125W, strain kgd1, stronger effect = lower value 0.955 | locus YJL092W, strain hpr5, stronger effect = lower value 0.976 | locus YJL095W, strain BCK1 (second series), stronger effect = lower value 0.965 | locus YJL115W, strain asf1, stronger effect = lower value 0.984 | locus YJL129C, strain trk1, stronger effect = lower value 0.931 | locus YJL134W, strain LCB3, stronger effect = lower value 0.976 | locus YJL154C, strain vps35, stronger effect = lower value 0.98 | locus YJL164C, strain tpk1, stronger effect = lower value 0.978 | locus YJL166W, strain qcr8, stronger effect = lower value 0.989 | locus YJL168C, strain set2, stronger effect = lower value 0.96 | locus YJL187C, strain SWE1 (second series), stronger effect = lower value 0.935 | locus YJR066W, strain TOR1, stronger effect = lower value 0.956 | locus YKL009W, strain mrt4, stronger effect = lower value 0.909 | locus YKL068W, stronger effect = lower value 0.956 | locus YKL085W, strain MDH1 (second series), stronger effect = lower value 0.934 | locus YKL085W, strain MDH1, stronger effect = lower value 0.934 | locus YKL160W, strain elf1, stronger effect = lower value 0.964 | locus YKR026C, strain gcn3, stronger effect = lower value 0.977 | locus YKR091W, strain srl3, stronger effect = lower value 0.98 | locus YLL001W, strain dnm1, stronger effect = lower value 0.985 | locus YLL026W, stronger effect = lower value 0.992 | locus YLL041C, strain sdh2, stronger effect = lower value 0.986 | locus YLR027C, strain aat2, stronger effect = lower value 0.97 | locus YLR039C, strain RIC1, stronger effect = lower value 0.772 | locus YLR058C, strain SHM2, stronger effect = lower value 0.942 | locus YLR102C, strain apc9, stronger effect = lower value 0.956 | locus YLR113W, strain HOG1, stronger effect = lower value 0.951 | locus YLR221C, strain rsa3, stronger effect = lower value 0.972 | locus YLR258W, strain gsy2, stronger effect = lower value 0.958 | locus YLR262C, strain YPT6 (second series), stronger effect = lower value 1.04 | locus YLR262C, strain YPT6, stronger effect = lower value 0.754 | locus YLR268W, strain sec22, stronger effect = lower value 0.919 | locus YLR320W, strain mms22, stronger effect = lower value 0.881 | locus YLR342W, strain FKS1, stronger effect = lower value 0.926 | locus YLR357W, strain rsc2, stronger effect = lower value 1.02 | locus YLR370C, strain arc18, stronger effect = lower value 0.958 | locus YLR371W, strain rom2, stronger effect = lower value 0.966 | locus YLR384C, strain iki3, stronger effect = lower value 0.987 | locus YML016C, strain PPZ1, stronger effect = lower value 0.962 | locus YML120C, strain ndi1, stronger effect = lower value 0.979 | locus YML124C, strain tub3, stronger effect = lower value 0.938 | locus YMR058W, strain fet3, stronger effect = lower value 0.959 | locus YMR078C, strain ctf18, stronger effect = lower value 0.923 | locus YMR125W, strain sto1, stronger effect = lower value 0.986 | locus YMR129W, stronger effect = lower value 0.985 | locus YMR205C, strain PFK2, stronger effect = lower value 0.909 | locus YMR223W, strain ubp8, stronger effect = lower value 0.905 | locus YMR231W, strain pep5, stronger effect = lower value 0.988 | locus YMR307W, strain GAS1, stronger effect = lower value 0.744 | locus YNL067W, strain RPL9B, stronger effect = lower value 0.965 | locus YNL071W, strain lat1, stronger effect = lower value 0.923 | locus YNL153C, strain GIM3, stronger effect = lower value 0.962 | locus YNL183C, strain NPR1, stronger effect = lower value 0.961 | locus YNL209W, strain ssb2, stronger effect = lower value 0.979 | locus YNL233W, strain BNI4, stronger effect = lower value 0.871 | locus YNL248C, strain rpa49, stronger effect = lower value 0.945 | locus YNL250W, strain rad50, stronger effect = lower value 0.978 | locus YNL271C, strain bni1, stronger effect = lower value 0.938 | locus YNL322C, strain KRE1 (second series), stronger effect = lower value 0.951 | locus YNR049C, strain mso1, stronger effect = lower value 0.989 | locus YNR052C, strain pop2, stronger effect = lower value 0.986 | locus YOL012C, strain htz1 1.17 | locus YOR001W, strain rrp6, stronger effect = lower value 0.999 | locus YOR061W, strain CKA2, stronger effect = lower value 0.943 | locus YOR069W, strain VPS5, stronger effect = lower value 0.983 | locus YOR070C, strain gyp1, stronger effect = lower value 0.974 | locus YOR080W, strain dia2, stronger effect = lower value 0.987 | locus YOR083W, strain WHI5, stronger effect = lower value 0.9 | locus YOR106W, strain vam3, stronger effect = lower value 0.941 | locus YOR136W, strain idh2, stronger effect = lower value 0.965 | locus YOR231W, strain MKK1, stronger effect = lower value 0.983 | locus YOR265W, strain rbl2, stronger effect = lower value 0.98 | locus YOR290C, strain snf2, stronger effect = lower value 0.961 | locus YOR316C, strain cot1, stronger effect = lower value 0.947 | locus YPL051W, strain arl3, stronger effect = lower value 0.968 | locus YPL055C, strain LGE1, stronger effect = lower value 0.861 | locus YPL078C, strain atp4, stronger effect = lower value 0.903 | locus YPL106C, strain sse1, stronger effect = lower value 1.04 | locus YPL240C, strain hsp82, stronger effect = lower value 0.982 | [1] 0.963 | locus YPL256C, strain CLN2, stronger effect = lower value 1.01 | locus YPR119W, strain clb2, stronger effect = lower value 0.948 | locus YPR141C, strain kar3, stronger effect = lower value 0.954 | locus YPR163C, strain tif3, stronger effect = lower value 0.916 | strain wtn01, stronger effect = lower value 0.949

C[C@]12C[C@H](O)[C@H]3[C@@H](CCC4=CC(=O)CC[C@@]43C)[C@@H]1CC[C@@H]2C(=O)CO
inactive: locus YAL040C, strain CLN3, stronger effect = lower value 1.05 | locus YDR150W, strain NUM1, stronger effect = lower value 1 | locus YDR363W, strain ESC2, stronger effect = lower value 0.999 | locus YER002W, strain NOP16, stronger effect = lower value 1.01 | locus YGR078C, strain PAC10, stronger effect = lower value 1 | locus YNL175C, strain NOP13, stronger effect = lower value 1.02 | locus YNL197C, strain WHI3, stronger effect = lower value 1.02 | locus YNL224C, strain SQS1, stronger effect = lower value 1.02 | locus YOR083W, strain WHI5 (second series), stronger effect = lower value 1.02 | [1] 1
